# Data taken from PubChem BioAssay (NCATS).
# Results filed as inconclusive are left out. A call without a number means that no potency is given here. Calls of active or inactive are those of the source. Calls follow the shape of the dose curve; as a rule, active = well fitted cell-killing curve with a large enough effect; inconclusive = small, poorly fitted or top-dose-only effect; inactive = no such curve, though single readings can be large or run the other way.
# Assay: qHTS of pediatric cancer cell lines to identify multiple opportunities for drug repurposing: Primary screen for Rh30 cells (AID 1347107); also: nearly all actives have a fitted effect of over 75% in size
# Settings: Rh30 rhabdomyosarcoma viability, CellTiter-Glo luminescence, 48 h; series mostly up to 46 µM
# Description: Drug repurposing or repositioning has been offered as a strategy for drug development in oncology programs. This approach has special potential for childhood cancers and other rare or orphan diseases, where the expected return on new drug development has been a disincentive to pharmaceuticals.
# In this project we exploit the poly-pharmacology of drugs to discover new indications via phenotypic screening of a panel of 19 well-characterized cell lines derived from solid tumors seen in children and adolescents. The goal is to identify approved drugs with previously unrecognized anticancer properties that has the potential to reveal new mechanisms and biological processes involved in carcinogenesis or drug resistance. We employed a titration-based paradigm (quantitative high-throughput screening or qHTS), where all compounds were tested at multiple concentrations for their effect on cell viability. Concentration-response curves (CRCs) were derived directly from the primary screen, and both potency and efficacy values were used to identify compounds with robust bioactivity profiles. We screened the NIH Chemical Genomics Center (NCGC) Pharmaceutical Collection (NPC) and Mechanism Interrogation Plate (MIPE) small molecule collections of approved and investigational compounds against these cell lines; and measured metabolically active cells after 48 hours of compound treatment as a proxy for cell viability.
# Assay Submitter: Nathalia J. Martinez, National Center for Advancing Translational Sciences, National Institutes of Health, Rockville, MD, USA; email: natalia.martinez@nih.gov
# [1] Shen, M et al. Quantitative high-throughput phenotypic screening of pediatric cancer cell lines identifies multiple opportunities for drug repurposing. Oncotarget 2017 Dec 19;9(4):4758-4772. PMID 29435139.
# The cells were obtained from University of North Carolina (UNC), Pediatric Preclinical Testing Program (PPT), and Coriell Institute (CI).
# qHTS cell viability assay:
# Cells were assayed in growth media at a density of 500-1,000 cells/well. Five microliters of cells were dispensed into 1,536-well, white, solid-bottom, TC-treated plates (Greiner Bio One) using a multidrop dispenser and incubated at 37 degrees C, 5% CO2, under a humidified atmosphere for 5 hours. Twenty-three nanoliters of compounds and controls (neutral control DMSO or positive control bortezomib at final concentration of 2.3 µM) were subsequently transferred by Kalypsys pintool. For primary screens, the MIPE collection was tested at 11-point dilutions (final concentrations range from 0.78 nM to 46 µM) and the NPC collection at 8-point dilutions (final concentrations range from 0.59 nM to 46 µM). Compounds tested in follow-up screens were assayed at 11-point dilutions. Cells were incubated for 48 hours, followed by addition of 3 µL of CellTiter-Glo (Promega). After a 15 min incubation at room temperature, samples were analyzed for luminescence intensity using a ViewLux High-throughput CCD imager equipped with clear filters.
row,Compound,Potency
1,CCn1cc(C(=O)O)c(=O)c2cc(F)c(N3CCNC(C)C3)c(F)c21 (stereo not given),inactive
2,CCCCNc1cc(C(=O)O)cc(S(N)(=O)=O)c1Oc1ccccc1,inactive
3,CC(C)(Sc1ccc(CCN(CCCCC2CCCCC2)C(=O)NC2CCCCC2)cc1)C(=O)O,inactive
4,C[C@]12CCC(=O)C=C1CC[C@@H]1[C@@H]2[C@@H](O)C[C@@]2(C)[C@H]1CC[C@]2(O)C(=O)CO,inactive
5,CCN(CC)CCCC(C)Nc1ccnc2cc(Cl)ccc12 (stereo not given),inactive
6,COc1ccc([C@@H]2CC(=O)c3c(O)cc(O[C@@H]4O[C@H](CO[C@@H]5O[C@@H](C)[C@H](O)[C@@H](O)[C@@H]5O)[C@@H](O)[C@H](O)[C@@H]4O)cc3O2)cc1O,inactive
7,NS(=O)(=O)c1cc2c(cc1Cl)NC=NS2(=O)=O,inactive
8,CO[C@@H]1[C@H](N(C)C(=O)c2ccccc2)C[C@H]2O[C@]1(C)n1c3ccccc3c3c4c(c5c6ccccc6n2c5c31)C(=O)NC4,inactive
9,CC1(C)CNc2cc(NC(=O)c3cccnc3NCc3ccncc3)ccc21,inactive
10,O=c1ncn2nc(Sc3ccc(F)cc3F)ccc2c1-c1c(Cl)cccc1Cl,inactive
11,CS(=O)(=O)c1ccc(C(=O)Nc2ccc(Cl)c(-c3ccccn3)c2)c(Cl)c1,inactive
12,C1COC(NC(C2CC2)C2CC2)=N1,inactive
13,Cc1ccc(N(CC2=NCCN2)c2cccc(O)c2)cc1,inactive
14,Cn1c(=O)c(F)c(Nc2ccc(I)cc2F)c2c(=O)n(C[C@@H](O)CO)cnc21,inactive
15,c1ccc(-c2nn3c(c2-c2ccnc4cc(OCCN5CCOCC5)ccc24)CCC3)nc1,inactive
16,CC(C)(C)NCC(O)c1ccc(O)c(CO)c1 (stereo not given),inactive
17,COc1ccc2c3n(c(=NC(=O)c4cccnc4)nc2c1OC)CCN3,inactive
18,O=C(O)CCc1ccc(NCc2cccc(Oc3ccccc3)c2)cc1,inactive
19,COc1ccccc1[C@H](c1cccc2ccccc12)[C@@](C)(C#N)C(=O)N1CCC(c2cccc(C(F)(F)F)c2)CC1,inactive
20,COc1ccc2nc(S(=O)Cc3ncc(C)c(OC)c3C)[nH]c2c1 (stereo not given),inactive

row,Compound,Potency
1,CCOc1cc(C=C2C(=O)N(c3ccccc3)N=C2C)cc(Cl)c1OCC(=O)OC,inactive
2,COc1cccc2cc(-c3nc(C4CCC(C(=O)O)CC4)n4ncnc(N)c34)[nH]c12 (stereo not given),inactive
3,NC(=O)c1ccc(-c2nc(-c3ccc4c(c3)OCCO4)c(-c3ccccn3)[nH]2)cc1,inactive
4,CC(C=CC1=C(C)CCCC1(C)C)=CC=CC(C)=CC(=O)O,inactive
5,Cc1[nH]c(=O)c(C#N)cc1-c1ccncc1,inactive
6,NCCCC(N)(C(=O)O)C(F)F (stereo not given),inactive
7,O=C(C=Cc1ccc(/C=C/C(=O)Nc2ccc(C3=NCCN3)cc2)cc1)Nc1ccc(C2=NCCN2)cc1,inactive
8,O=C1CCc2cc(OCCCCc3nnnn3C3CCCCC3)ccc2N1,inactive
9,COc1nc(-c2ccc3c(c2)OCO3)n(-c2ccc(NC(=O)CSc3ccccc3)cc2)n1,inactive
10,CS(=O)(=O)Oc1ccc2c(NC(N)=O)c(C(=O)c3ccc(Cl)cc3Cl)oc2c1,inactive
11,C[C@H](NC(=O)Cc1cc(F)cc(F)c1)C(=O)N[C@@H]1C(=O)N(C)c2ccccc2-c2ccccc21,inactive
12,O=C(O)[C@@H](c1ccc(OCc2ccc3ccccc3n2)cc1)C1CCCC1,inactive
13,COc1ccc(-c2ccc3c(N4CCOCC4)nc(N4C[C@@H](C)O[C@@H](C)C4)nc3n2)cc1CO,inactive
14,Clc1cccc(Cl)c1NC1=NCCN1,inactive
15,Nc1ccc(S(=O)(=O)Nc2ccnn2-c2ccccc2)cc1,inactive
16,COc1ccc(-c2ccc3c(N4CCOC[C@H]4C)nc(N4CCOC[C@H]4C)nc3n2)cc1CO,inactive
17,CCOc1ccc(Cc2cc([C@@H]3O[C@H](CO)[C@@H](O)[C@H](O)[C@@H]3O)ccc2Cl)cc1,inactive
18,CNCc1ccc(-c2[nH]c3cc(F)cc4c3c2CCNC4=O)cc1,inactive
19,COc1ccc(-c2oc3cc(OC)ccc3c2C(=O)c2ccc(C#N)cc2)cc1,inactive
20,O=C1CCCC2=C1C(c1[nH]ncc1Cl)N=C(Nc1nc3ccccc3o1)N2 (stereo not given),inactive
